According to the supplement of paper PMC7156485:
“And” between values parts separate entries of the source, which are not always exact repeats. Identical values can stand only once. Counter-ions that a name gives are not always drawn. ± gives the standard deviation of the averaged measurements.

Test system: TDF
Assay: cell number relative to DMSO (% of DMSO); higher = more cells (less growth inhibition / toxicity)
Settings: concentration: 10 µM; 24 h
Summary of the method: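 Cells were seeded at 800 per well in 384-well plates with RPMI containing 10% FBS; both HCC1569 and TDF lines were used. Compounds were added at 10 µM for 24 h at 37 °C, in triplicate, before fixation in 3.7% formaldehyde and staining with a rabbit anti-H1.0 antibody, an AlexaFluor 647 secondary and DAPI. H1.0 nuclear intensity or cell number is reported as percent of the plate control using the median of replicates, and HCC1569 values were smoothed for positional effects.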
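Further: TDF denotes transformed human dermal fibroblasts of mesenchymal origin.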

**Q.** With O=c1cc(O)cc(C=Cc2ccc(O)c(O)c2)o1 [Hispidin] as the molecule, how does the cell number read?
**A.** 94.8

**Q.** CS(=O)c1ccc(-c2nc(-c3ccc(F)cc3)c(-c3ccncc3)[nH]2)cc1 (stereo not drawn) was tested. Which cell number did it give?
**A.** 107

**Q.** CC(C)Cc1ccc(CC(=O)O)cc1 [(4-isobutylphenyl)acetic acid] was tested. Which cell number did it give?
**A.** 110

**Q.** Which cell number does the source give for COc1cc2c(cc1OC)-c1cc(=Nc3c(C)cc(C)cc3C)n(C)c(=O)n1CC2.Cl [Trequinsin hydrochloride] here?
**A.** 111

**Q.** O=C(O)CNC(=O)C(=O)O [2-(carboxymethylamino)-2-oxoacetic acid] was tested. Which cell number did it give?
**A.** 92.4

**Q.** Which cell number does the source give for CC(c1cc2ccccc2s1)N(O)C(N)=O (stereo not drawn) [Zileuton] here?
**A.** 98.4

**Q.** Which cell number does the source give for O=C(C1CCCCC1)N1CC(=O)N2CCc3ccccc3C2C1 (stereo not drawn) [Praziquantel] here?
**A.** 103 ± 5.6

**Q.** With Clc1ccc(CCC(Cn2ccnc2)Sc2c(Cl)cccc2Cl)cc1.O=[N+]([O-])O (stereo not drawn) [Butoconazole nitrate] as the molecule, how does the cell number read?
**A.** 99.7

**Q.** Which cell number does the source give for COCC(=O)NCC=Cc1ccc2ncnc(Nc3ccc(Oc4ccc(C)nc4)c(C)c3)c2c1 here?
**A.** 94.9

**Q.** With COc1cc2ncc(-c3ccccc3)nc2cc1OC as the molecule, how does the cell number read?
**A.** 94.5

**Q.** Which cell number does the source give for CN(C)c1ccc(O)c2c1CC1CC3C(N(C)C)C(=O)C(C(N)=O)=C(O)C3(O)C(=O)C1=C2O.Cl (stereo not drawn) here?
**A.** 96.9

**Q.** For C=CC(=O)Nc1cc2c(Nc3ccc(F)c(Cl)c3)ncnc2cc1OCCCN1CCOCC1.Cl.Cl [Canertinib], which cell number is on record?
**A.** 87.4

**Q.** For c1ccc(C(OC2CCN(CCCc3nn[nH]n3)CC2)c2ccccc2)cc1 [4-(benzhydryloxy)-1-[3-(1H-tetraazol-5-yl)propyl]piperidine], which cell number is on record?
**A.** 102

**Q.** With COc1cc2ncnc(Nc3ccc(NC(=O)c4ccccc4)cc3)c2cc1OC [Aurora Kinase Inhibitor II] as the molecule, how does the cell number read?
**A.** 54.8

**Q.** How did the cell number turn out when OCC(CO)(CO)NCC(O)Cn1c2ccc(Cl)cc2c2cc(Cl)ccc21 (stereo not drawn) was run?
**A.** 76.8

**Q.** With COc1nc(C)nc(Cl)c1NC1=NCCN1.Cl [Moxonidine hydrochloride] as the molecule, how does the cell number read?
**A.** 102

**Q.** With N#Cc1c(-c2ccccc2)no[n+]1[O-] [4-Phenyl-3-furoxancarbonitrile] as the molecule, how does the cell number read?
**A.** 93.3

**Q.** N#CC(=C(N)Sc1ccc(N)cc1)c1ccccc1C(F)(F)F [MEK1/2 Inhibitor] was tested. Which cell number did it give?
**A.** 111

**Q.** Which cell number does the source give for CC[N+](CC)(CC)CC(=O)Nc1c(C)cccc1C.[Br-] [Lidocaine N-ethyl bromide quaternary salt] here?
**A.** 108

**Q.** For CCOC(=O)CN1C(=O)c2ccc3c4c(ccc(c24)C1=O)C(=O)N(CC(=O)OCC)C3=O, which cell number is on record?
**A.** 105

**Q.** With Cc1nn(C)c2nc(NNC(=O)Nc3cc(Cl)nc(Cl)c3)cc(C(C)C)c12 as the molecule, how does the cell number read?
**A.** 12.8

**Q.** How did the cell number turn out when CCCOc1cc2c(cc1\C(C)=C/C=C/C(C)=C/C(=O)O)C(C)(C)CCC2(C)C was run?
**A.** 107

**Q.** How did the cell number turn out when CC(Cc1ccc(O)c(O)c1)C(C)Cc1ccc(O)c(O)c1 (stereo not drawn) was run?
**A.** 108 and 87.9

**Q.** How did the cell number turn out when CS(=O)(=O)c1ccc(C2=C(c3ccccc3)C(=O)OC2)cc1 [Rofecoxib] was run?
**A.** 88.9

**Q.** With CCCCCC=CCC=CCC=CCC=CCCCC(=O)OC(CO)CO [2-Arachidonoylglycerol] as the molecule, how does the cell number read?
**A.** 107

**Q.** Which cell number does the source give for CC1(C)OC2CC(=O)OCC23C1CC(=O)C1(C)C3CCC2(C)C(c3ccoc3)OC(=O)C3OC321 (stereo not drawn) [Limonin] here?
**A.** 104

**Q.** CCCCCCCC/C=C\CCCCCCCC(=O)NCc1ccc(O)c(OC)c1 [(9Z)-N-(4-hydroxy-3-methoxybenzyl)-9-octadecenamide] was tested. Which cell number did it give?
**A.** 91.5

**Q.** How did the cell number turn out when CC1(C)CCC(C)(C)c2cc(C(=O)Nc3ccc(C(=O)O)cc3)ccc21 was run?
**A.** 104

**Q.** O=c1c(-c2ccc(O)cc2)coc2cc(OC3OC(CO)C(O)C(O)C3O)ccc12 (stereo not drawn) [Daidzin] was tested. Which cell number did it give?
**A.** 108

**Q.** O.O.O=c1c(O)c(-c2ccc(O)c(O)c2)oc2cc(O)cc(O)c12 [Quercetin dihydrate] was tested. Which cell number did it give?
**A.** 98.7

**Q.** With O=C(Nc1cccc(Nc2ncc(Br)c(NCCc3cnc[nH]3)n2)c1)N1CCCC1 as the molecule, how does the cell number read?
**A.** 33.8

**Q.** With CC(C(O)c1ccc(O)cc1)N1CCC(Cc2ccccc2)CC1 (stereo not drawn) [Ifenprodil tartrate] as the molecule, how does the cell number read?
**A.** 102

**Q.** COC(=O)C1=C(C)NC(C)=C(C(=O)OCCN(C)Cc2ccccc2)C1c1cccc([N+](=O)[O-])c1.Cl (stereo not drawn) [Nicardipine.HCl] was tested. Which cell number did it give?
**A.** 100
